Measurements from PubChem BioAssay (NCI).
About 79,000 compounds went through this panel and 15% of them were active in at least one assay; those are over-represented in the sample as a whole. Activity calls are given as the source filed them. No stated cut-off is given here; in the data, active means growth inhibition above about 70%; inactive means the rest.

Tests used:
[1] = NCI Yeast Anticancer Drug Screen. Data for the rad52 strain (AID 147);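 further: 0% = growth of vehicle-treated control cultures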; details: S. cerevisiae rad52 mutant growth inhibition, hits give high values
Summary of the method: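 DNA repair-defective yeast; compound exposure; growth scored against vehicle controls.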

[2] = NCI Yeast Anticancer Drug Screen. Data for the wt1 strain (AID 149);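 further: 0% = growth of vehicle-treated wt1 cultures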; details: S. cerevisiae wt1 strain (SPY 50644) growth inhibition, hits give high values
Summary of the method: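 Vehicle-normalised growth inhibition; strain wt1; compound exposure.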

[3] = NCI Yeast Anticancer Drug Screen. Data for the rad50EPP+ strain (AID 151);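 further: 0% = growth of vehicle-treated control cultures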; details: S. cerevisiae rad50 mutant strain, hits give high values
Summary of the method: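 rad50EPP+ yeast treated with test compounds. Readout: growth vs vehicle control.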

[4] = NCI Yeast Anticancer Drug Screen. Data for the mgt1 strain (AID 153); details: S. cerevisiae mgt1 mutant growth inhibition, hits give high values
Summary of the method: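 Growth inhibition relative to vehicle controls was scored for the mgt1 yeast strain after compound exposure.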

[5] = NCI Yeast Anticancer Drug Screen. Data for the rad50 strain (AID 155);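 further: 0% = growth of vehicle-only cultures of the same strain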; details: S. cerevisiae rad50 strain growth inhibition, hits give high values
Summary of the method: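 A DNA repair-deficient yeast mutant serves as the test organism; compound-induced growth inhibition is calculated against vehicle-treated cells.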

[6] = NCI Yeast Anticancer Drug Screen. Data for the mec2-1 strain (AID 157); details: S. cerevisiae mec2-1 strain, hits give high values
Summary of the method: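 Growth inhibition is read against vehicle-treated controls after compound exposure of the mec2-1 yeast strain, which is defective in DNA damage repair or cell cycle control.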

[7] = NCI Yeast Anticancer Drug Screen. Data for the rad14 strain (AID 159);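 further: 0% = growth of vehicle-treated control cultures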; details: S. cerevisiae rad14 strain growth inhibition, hits give high values
Summary of the method: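 Vehicle-treated cultures served as the baseline for growth inhibition of a DNA repair-mutant yeast strain exposed to each compound.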

[8] = NCI Yeast Anticancer Drug Screen. Data for the sgs1 mgt1 strain (AID 161);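 further: 0% = growth of cultures given vehicle only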; details: S. cerevisiae sgs1 mgt1 strain, hits give high values
Summary of the method: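 Yeast cells carrying a defined DNA-repair defect were exposed to test compounds. Growth inhibition was measured relative to vehicle-treated controls.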

[9] = NCI Yeast Anticancer Drug Screen. Data for the CLN2oe strain (AID 163);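 further: 0% = growth of vehicle-only control cultures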; details: S. cerevisiae CLN2oe strain, hits give high values
Summary of the method: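 Compound-treated yeast; growth vs vehicle ctrl = % inhibition. Genetically altered strain (cell-cycle control).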

[10] = NCI Yeast Anticancer Drug Screen. Data for the cln2 rad14 strain (AID 165);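 further: 0% = growth equal to vehicle treated cultures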; details: S. cerevisiae cln2 rad14 strain, hits give high values
Summary of the method: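 Growth inhibition, relative to vehicle-treated controls, is the read-out. The test organism is a yeast strain with defined genetic alterations, cln2 rad14.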

[11] = NCI Yeast Anticancer Drug Screen. Data for the bub3 strain (AID 167); details: S. cerevisiae bub3 mutant strain, hits give high values
Summary of the method: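 Inhibition values come from growth of compound-treated mutant yeast normalised to vehicle-treated controls.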

[12] = NCI Yeast Anticancer Drug Screen. Data for the mlh1 strain (AID 171);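 further: 0% = growth of vehicle-treated control cultures of the same strain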; details: S. cerevisiae mlh1 strain growth inhibition, hits give high values
Summary of the method: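 Compounds are applied to a genetically altered yeast strain, and its growth is compared with that of vehicle-treated cultures to give percent inhibition.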

[13] = NCI Yeast Anticancer Drug Screen. Data for the sgs1 strain (AID 173);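 further: 0% = growth of vehicle-only control cultures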; details: S. cerevisiae sgs1 mutant, hits give high values
Summary of the method: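 Compounds applied to genetically altered yeast; growth compared with vehicle-treated cultures to give % inhibition.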

[14] = NCI Yeast Anticancer Drug Screen. Data for the mlh1 rad18 strain (AID 175); details: S. cerevisiae mlh1 rad18 strain growth inhibition, hits give high values
Summary of the method: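 Cells of a genetically altered yeast strain, deficient in DNA damage repair, were treated with compound. Their growth was then compared with that of vehicle-treated cultures to give inhibition.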

[15] = NCI Yeast Anticancer Drug Screen. Data for the rad18 strain (AID 177); details: S. cerevisiae rad18 mutant growth inhibition, hits give high values
Summary of the method: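 Compounds are applied to a repair-deficient yeast strain, and growth is compared with that of vehicle-treated cultures to give percent inhibition.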

[16] = at 5.0 µM (retest, dose inferred, filed as 0.5)
[17] = at 50.0 µM (retest, dose inferred, filed as 5.0)

Measured: growth inhibition

O=C1c2ccccc2-c2nc3ccccc3nc21
inactive: [1]; at 1.2 µM -27% | [1]; at 3.7 µM -30% | [1]; at 11.0 µM -10% | [2]; at 1.2 µM -20% | [2]; at 3.7 µM -17% | [2]; at 11.0 µM -11% | [2]; at 33.0 µM 33% | [2]; at 100.0 µM 66% | [3]; at 1.2 µM 3% | [3]; at 3.7 µM 28% | [4]; at 1.2 µM -50% | [4]; at 3.7 µM -43% | [4]; at 11.0 µM -26% | [4]; at 33.0 µM -1% | [4]; at 100.0 µM 61% | [5]; at 1.2 µM -6% | [5]; at 3.7 µM -15% | [5]; at 11.0 µM 0% | [5]; at 50.0 µM -20.6% | [6]; at 1.2 µM -79% | [6]; at 3.7 µM -54% | [6]; at 11.0 µM -41% | [6]; at 33.0 µM 50% | [6]; at 50.0 µM -35.1% | [6]; at 100.0 µM 67% | [7]; at 1.2 µM -43% | [7]; at 3.7 µM -39% | [7]; at 11.0 µM -31% | [7]; at 33.0 µM 15% | [7]; at 100.0 µM 46% | [8]; [16] -21% | [8]; [17] 25% | [8]; at 50.0 µM -24.4% | [9]; at 1.2 µM -38% | [9]; at 3.7 µM -18% | [9]; at 11.0 µM -39% | [9]; at 33.0 µM -9% | [9]; at 100.0 µM 34% | [10]; [16] 25% | [10]; [17] 52% | [10]; at 50.0 µM 3.35% | [11]; at 1.2 µM -19% | [11]; at 3.7 µM -13% | [11]; [16] 21% | [11]; at 11.0 µM -11% | [11]; at 33.0 µM 46% | [11]; [17] 39% | [11]; at 50.0 µM -14.2% | [11]; at 100.0 µM 66% | [12]; at 1.2 µM -31% | [12]; at 3.7 µM -30% | [12]; at 11.0 µM -25% | [12]; at 33.0 µM -1% | [12]; at 100.0 µM 61% | [13]; at 1.2 µM -48% | [13]; at 3.7 µM -57% | [13]; at 11.0 µM -57% | [13]; at 33.0 µM -19% | [13]; at 100.0 µM 36% | [14]; at 50.0 µM 66.7% | [15]; at 1.2 µM -47% | [15]; at 3.7 µM -38% | [15]; at 11.0 µM -28% | [15]; at 33.0 µM 12% | [15]; at 100.0 µM 58%
active: [1]; at 33.0 µM 90% | [1]; at 100.0 µM 91% | [3]; at 11.0 µM 79% | [3]; at 33.0 µM 95% | [3]; at 100.0 µM 81% | [5]; [16] 80% | [5]; at 33.0 µM 85% | [5]; [17] 97% | [5]; at 100.0 µM 83% | [6]; [16] 83% | [6]; [17] 98% | [14]; [16] 84% | [14]; [17] 99%

[O-][n+]1c2ccc(O)cc2nc2ccc(Cl)cc21
active: [1]; at 33.0 µM 75% | [1]; at 100.0 µM 75% | [4]; at 100.0 µM 81% | [5]; at 33.0 µM 81% | [5]; at 50.0 µM 81.9% | [5]; at 100.0 µM 84% | [6]; at 50.0 µM 75% | [7]; at 100.0 µM 73% | [11]; at 50.0 µM 78.8% | [12]; at 100.0 µM 78% | [15]; at 33.0 µM 79% | [15]; at 100.0 µM 82%
inactive: [1]; at 1.2 µM 5% | [1]; at 3.7 µM 19% | [1]; at 11.0 µM 45% | [2]; at 1.2 µM 4% | [2]; at 3.7 µM 9% | [2]; at 11.0 µM 23% | [2]; at 33.0 µM 34% | [2]; at 100.0 µM 53% | [3]; at 1.2 µM 5% | [3]; at 3.7 µM 16% | [3]; at 11.0 µM 37% | [3]; at 33.0 µM 57% | [3]; at 100.0 µM 56% | [4]; at 1.2 µM 8% | [4]; at 3.7 µM 22% | [4]; at 11.0 µM 34% | [4]; at 33.0 µM 65% | [5]; at 1.2 µM 6% | [5]; at 3.7 µM 24% | [5]; [16] -5% | [5]; at 11.0 µM 51% | [5]; [17] 17% | [6]; at 1.2 µM 0% | [6]; at 3.7 µM 9% | [6]; [16] 5% | [6]; at 11.0 µM 25% | [6]; at 33.0 µM 41% | [6]; [17] -13% | [6]; at 100.0 µM 51% | [7]; at 1.2 µM 0% | [7]; at 3.7 µM 8% | [7]; at 11.0 µM 30% | [7]; at 33.0 µM 58% | [8]; [16] -12% | [8]; [17] -1% | [8]; at 50.0 µM 67% | [9]; at 1.2 µM 0% | [9]; at 3.7 µM 9% | [9]; at 11.0 µM 20% | [9]; at 33.0 µM 34% | [9]; at 100.0 µM 49% | [10]; [16] -4% | [10]; [17] 9% | [10]; at 50.0 µM 43.1% | [11]; at 1.2 µM 5% | [11]; at 3.7 µM 2% | [11]; [16] -7% | [11]; at 11.0 µM 23% | [11]; at 33.0 µM 41% | [11]; [17] 11% | [11]; at 100.0 µM 59% | [12]; at 1.2 µM 4% | [12]; at 3.7 µM 10% | [12]; at 11.0 µM 28% | [12]; at 33.0 µM 62% | [13]; at 1.2 µM 4% | [13]; at 3.7 µM 10% | [13]; at 11.0 µM 26% | [13]; at 33.0 µM 46% | [13]; at 100.0 µM 59% | [15]; at 1.2 µM 7% | [15]; at 3.7 µM 23% | [15]; at 11.0 µM 47%
